Where “and” joins values, the source holds several entries; their conditions need not be identical. Equal entries are not always repeated. Calls of active or inactive are those of the source. How the calls were made is not given here.

The results in this text go back to PubChem BioAssay.

The test system of this assay is Aerobactin synthetase IucA (Klebsiella pneumoniae hvKP1). In words: IucA enzyme inhibition, primary screen, biochemical, Spectrum library (AID 1346200).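 Further: 100% = wells without compound and 0% = wells lacking enzyme.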 The conditions noted are these: malachite green pyrophosphate, A620, at 8 µM, hits give low values.
For the compound `CCCCCCCCCCCCCCCC(=O)OC/C=C(C)/C=C/C=C(C)/C=C/C1=C(C)CCCC1(C)C`, the activity remaining was 89% (inactive).
Next, `CS(=O)(=O)CCCCN=C=S`: 101% (inactive).
Then `OCC(O)C(O)C(O)CO` (stereo not given), with 112% (inactive) and 92.5% (inactive); and `NC(=NCCC[C@H](N)C(=O)O)NC(CCC(=O)O)C(=O)O` (stereo not given in full), with 107% (inactive); and `Oc1ccc([C@H]2Oc3cc(O)cc(O)c3C[C@H]2O)cc1`, with 113% (inactive).
